Screening data deposited in PubChem by Johns Hopkins Ion Channel Center.
A selection: hits, their analogues and other compounds. The true share with any hit is near 1.6%.
KCNQ2 pot = KCNQ2 (rat) channel potentiation; B-score at 10 µM; 0.54% of 310,000 active; CHO-K1 KCNQ2, FluxOR thallium flux fluorescence; hits give high values; O88943; AID 2239;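 active = fluorescence ratio B-score at least 3 SD of library B-scores, with initial fluorescence B-score within 3 of them, cut at about 5.3 in these data; same plate scores as AID 2156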;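 also: B-score of peak minus minimum over baseline fluorescence ratio after K+ and Tl+ stimulus; positive B-score means potentiation of KCNQ2 with more thallium influx and brighter signal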
Target sequence (O88943 whole entry, looked up): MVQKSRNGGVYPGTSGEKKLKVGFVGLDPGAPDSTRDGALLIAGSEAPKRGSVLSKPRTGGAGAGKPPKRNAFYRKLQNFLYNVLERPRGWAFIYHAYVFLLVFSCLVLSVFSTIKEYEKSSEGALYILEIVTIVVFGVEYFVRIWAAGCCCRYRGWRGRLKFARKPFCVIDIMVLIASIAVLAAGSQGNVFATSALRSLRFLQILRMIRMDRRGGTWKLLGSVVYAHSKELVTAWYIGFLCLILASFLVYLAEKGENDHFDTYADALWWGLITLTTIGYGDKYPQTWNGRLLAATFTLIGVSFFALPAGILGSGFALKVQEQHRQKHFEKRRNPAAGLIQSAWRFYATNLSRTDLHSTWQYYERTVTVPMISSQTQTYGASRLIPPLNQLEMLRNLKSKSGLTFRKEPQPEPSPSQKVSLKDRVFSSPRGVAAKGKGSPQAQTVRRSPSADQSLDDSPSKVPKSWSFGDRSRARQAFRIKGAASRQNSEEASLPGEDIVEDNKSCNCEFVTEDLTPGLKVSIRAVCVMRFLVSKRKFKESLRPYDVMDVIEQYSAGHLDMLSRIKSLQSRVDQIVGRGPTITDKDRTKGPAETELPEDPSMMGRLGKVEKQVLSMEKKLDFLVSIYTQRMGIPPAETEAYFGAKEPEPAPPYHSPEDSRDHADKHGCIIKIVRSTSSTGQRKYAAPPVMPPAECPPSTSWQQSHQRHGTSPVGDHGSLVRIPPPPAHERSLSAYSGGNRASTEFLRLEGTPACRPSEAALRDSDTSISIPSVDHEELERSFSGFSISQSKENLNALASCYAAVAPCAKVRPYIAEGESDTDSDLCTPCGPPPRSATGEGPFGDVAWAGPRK
KCNQ2 inh = inhibitors of rat KCNQ2 potassium channel | O88943 | CHO-K1 KCNQ2, FluxOR thallium flux, 20 min; hits give low values | B-score at 10 µM | 1.1% of 310,000 active;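 active = fluorescence ratio B-score at most minus 3 library SDs, with starting brightness B-score within 2 library SDs, cut at about -5.5 in these data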
Kir21 confirm = confirmation of mouse Kir2.1 potassium channel inhibitors; Tl flux remaining, % of negative control (hits give low values), % at 10 µM; 41% of 2,300 active; shares compounds with KCNQ2 pot; Kir2.1-expressing cells, FluxOR thallium flux fluorescence; hits give low values;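 active = Primary-screen hit whose thallium flux fell at least 3 control SD below untreated wells in both duplicates, with normal baseline fluorescence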;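 also: 0% = blank wells without stimulus and 100% = stimulated no-compound controls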
HEK293 Tl flux = parental HEK293 activity in Kir2.1 inhibitor counter-screen | shares compounds with KCNQ2 pot | parental HEK293 cells, FluxOR thallium flux fluorescence; 0% = unstimulated blank wells | FluxOR signal as % of negative control (100 = no effect), % at 10 µM | 19% of 2,300 active;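 active = dye signal at least 3 control SD above or below untreated wells in both duplicates, raw fluorescence within 3, either direction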;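 also: percent is based on the flux ratio of peak minus minimum fluorescence over baseline F0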
CHO-K1 Tl ctr = counter-screen for KCNQ2 potentiators: effect in parental CHO-K1 cells; AID 2282; FluxOR thallium flux fluorescence; zero = vehicle mean+3SD, 100% = vehicle-minus-blank window; shares compounds with KCNQ2 pot; activity increase over 3SD of controls, % at 10 µM; 43% of 1,200 active;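 active = signal rise of at least 3 SD above the untreated control mean, in both duplicate wells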;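 also: counter screen of KCNQ2 potentiator hits so any rise reflects channel-independent effects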
KCNQ1 sel pot = human KCNQ1 counter-target activity of KCNQ2 potentiators | shares compounds with KCNQ2 pot | CHO KCNQ1 stable, FluxOR thallium flux fluorescence; beyond 3SD, as % of vehicle-control signal | activation over 3SD threshold, % at 10 µM | 28% of 1,200 active;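 active = fluorescence ratio rise of at least 3 SD of vehicle wells above their mean, in both replicate wells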;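 also: 0% = vehicle mean plus 3 SD and 100% = vehicle minus unstimulated blank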
KCNQ2 pot conf = rat KCNQ2 channel potentiator confirmation; shares compounds with KCNQ2 pot; CHO-KCNQ2 cells, FluxOR thallium flux fluorescence; potentiation, less the hit threshold, % at 10 µM; 68% of 1,200 active; AID 2287;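 active = fluorescence ratio rising 3 SD or more over the vehicle control mean in both replicates, plus primary screen hit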;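 also: peak minus minimum thallium fluorescence divided by baseline after K/Tl stimulus; 0% = vehicle mean plus 3 SD and 100% = vehicle minus unstimulated blank difference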
Kir2-1 sel = selectivity of KCNQ2 potentiators: effect on mouse Kir2.1. shares compounds with KCNQ2 pot. HEK293 Kir2.1, FluxOR thallium flux fluorescence. activity over 3SD threshold, % at 10 µM. 2% of 1,200 active. AID 2345;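 active = fluorescence ratio rise of at least 3 SD above the vehicle-control mean, seen in both replicates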;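 also: 0% = vehicle mean plus 3 SD and 100% = vehicle minus no-stimulus blank window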
KCNQ2 W236L MoA = rat KCNQ2 W236L mutant potentiation by KCNQ2 potentiators; CHO KCNQ2-W236L, automated patch clamp current; AID 2558; 10% of 940 active; shares compounds with KCNQ2 pot; current increase over 3SD of negative controls (%), hits give high values, % at 25 µM;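 active = current increase at least 3 SD of the untreated controls above them in both duplicate recordings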
* marks the source's active call; other numbers are inactive results; i = inactive; . = no result shown.

SMILES	KCNQ2 pot	KCNQ2 inh	Kir21 confirm	HEK293 Tl flux	others
CC(C)CC(=O)NC(=S)Nc1ccccc1C(F)(F)F	.	i	.	.
COc1ccc([C@H]2[C@H](C(=O)OC(C)(C)C)N3N=Cc4ccccc4C3C23C(=O)c2ccccc2C3=O)cc1OC (some centres undefined)	.	i	.	.
Cc1cccc(NC(=O)C2CCN(S(=O)(=O)c3ccc(Cl)cc3)CC2)n1	0.75	i	.	.
CCCn1c(=S)[nH]c2sc3c(c2c1=O)CCCC3	10*	i	i	342%*	CHO-K1 Tl ctr=-5;KCNQ1 sel pot=40*;KCNQ2 pot conf=27*;Kir2-1 sel=-6;KCNQ2 W236L MoA=i
CC(C)CN(CC(C)C)CC(O)COc1ccc([N+](=O)[O-])cc1 (centres undefined)	.	i	.	.
COCCNC(=S)N(CCc1c(C)[nH]c2ccc(F)cc12)Cc1cccnc1	1.4	i	.	.
CCCc1nc(SCC(=O)c2ccccc2)c2c(=O)n(C)c(=O)n(C)c2n1	25*	i	i	i	CHO-K1 Tl ctr=67*;KCNQ1 sel pot=79*;KCNQ2 pot conf=56*;Kir2-1 sel=-26;KCNQ2 W236L MoA=i
O=C(O)CCC(=O)N1CCN(c2cccc(Cl)c2)CC1	0.8	i	.	.
CC1CC(C)CN(C(=O)c2cc(-c3ccncc3)nc3ccccc23)C1 (centres undefined)	.	i	.	.
CCC(=O)Nc1ccc(N2CCCCC2)c(C(=O)Nc2ccc(OC)cc2)c1	1.3	i	.	.
Cc1ccccc1N(CC(=O)O)S(C)(=O)=O	1.4	i	.	.
CC1(C)CC(NCCC(c2ccccc2)c2ccco2)CCO1 (centres undefined)	0.01	i	.	.
CC(=O)NC(Cc1c[nH]c2ccccc12)C(=O)OCC(=O)Nc1cc(C)on1 (centres undefined)	0.63	i	.	.
COc1ccc2cc(C(=O)Nc3ccc(O)cc3)sc(=O)c2c1OC	.	i	.	.
Cc1cc(C)cc(OCC(=O)N/N=C/c2ccco2)c1	.	i	.	.
O=C(CCCN1CCOCC1)c1ccc2c(c1)OCCO2	0.39	i	.	.
CCn1ccc(C(=O)Oc2ccc(C(C)C)cc2)n1	.	i	.	.
CC(C)CO/C(=N/S(=O)(=O)c1ccccc1)c1ccccc1	0.96	i	.	.
COc1ccc(C2NC3=C(CCC3)C3(C#N)C4(N=C(N)C23C#N)OCCO4)cc1 (centres undefined)	.	i	.	.
COc1ccc(CCC(C)NCc2cccc(Br)c2)cc1 (centres undefined)	.	i	24%*	i
CC1=NN(C(N)=S)C(=O)C1N=Nc1cccc(Cl)c1C (centres undefined)	40*	i	i	i	CHO-K1 Tl ctr=-6;KCNQ1 sel pot=-16;KCNQ2 pot conf=110*;Kir2-1 sel=-36;KCNQ2 W236L MoA=i
Cc1ccc2c(c1)c1c3n2CCN(C(=O)CCl)C3CCC1 (centres undefined)	.	i	i	i
O=C1CCC(/C=C/c2ccccc2)=NN1Cc1ccccc1	.	i	.	.
CCCc1ccccc1OCCNS(=O)(=O)c1cc2c(cc1C)OCC(=O)N2	2.2	i	64%*	i
CC(C)(C)OC(=O)N1CCC[C@H]1c1nnc(SCc2cccc(Cl)c2)o1	.	i	54%*	i
SMILES	KCNQ2 pot	KCNQ2 inh	Kir21 confirm	HEK293 Tl flux	others
CC(C)(C)n1nc2c(c1NC(=O)Cc1ccc(F)cc1)CSC2	14*	i	i	i	CHO-K1 Tl ctr=1.6*;KCNQ1 sel pot=-16;KCNQ2 pot conf=84*;Kir2-1 sel=-45;KCNQ2 W236L MoA=i
O=c1c(C=NCc2ccccc2)c(NCc2ccccc2)nc2ccccn12	.	i	.	.
Cc1cc(C(=O)CCC(=O)N2CCN(S(=O)(=O)c3ccccc3)CC2)c(C)s1	6.2*	i	i	i	CHO-K1 Tl ctr=-14;KCNQ1 sel pot=-14;KCNQ2 pot conf=11*;Kir2-1 sel=-32;KCNQ2 W236L MoA=i
Cc1cc(C(=O)Nc2ccccc2C)c2ccccc2n1	.	i	.	.
COC(=O)c1ccccc1NC(=O)CSc1nnc(C(CO)NC(=O)c2ccccc2)n1C (centres undefined)	0.19	i	.	.
CSCCC(NC(=O)c1ccccc1)C(=O)N1CC=C(c2ccccc2)CC1 (centres undefined)	.	i	.	.
CCc1ccc(Nc2n[n+](-c3ccccc3)c(/C=C/c3ccccc3)s2)cc1	.	i	74%*	i
CNc1nc(=S)[nH]c2ccccc12	0.44	i	.	.
COc1ccc(CN(C)C(=O)c2oc3ccccc3c2CSC)cc1F	.	i	.	.
N/C(=N\OC(=O)CCCc1ccccc1)c1ccc([N+](=O)[O-])cc1	1.1	i	.	.
CC(=O)N1CCn2c3c(c4cc(C)ccc42)CCCC31 (centres undefined)	0.68	i	.	.
COc1ccccc1CNCC(O)(c1ccc(F)cc1)c1ccc(F)cc1	.	i	53%*	i
COc1ccc(CCNCc2c(OC)ccc3ccccc23)cc1OC	0.43	i	.	.
CC(C)(C)S(=O)(=O)/C(C#N)=N/Nc1ccc(C#N)cc1	1.3	i	.	.
N#Cc1cnc2c(-c3ccccc3)c(-c3ccccc3)nn2c1N	.	i	.	.
Cc1ccc(/C=C/C(=O)NC(C)c2ccccc2)cc1 (centres undefined)	3.8	i	.	.
CCN1C(=O)CSc2ccc(C(=O)NCc3ccc(OC)cc3)cc21	0.62	i	58%*	i
c1ccc(COn2nnc3ccccc32)c(COn2nnc3ccccc32)c1	.	i	72%*	i
O=[N+]([O-])c1ccc(N/N=C/c2ccccc2O)cc1	7.9*	i	i	74%*	CHO-K1 Tl ctr=56*;KCNQ1 sel pot=-20;KCNQ2 pot conf=-24;Kir2-1 sel=-43
C=CCn1c(SCc2csc(C)n2)nc2sc3c(c2c1=O)CCC(C)C3 (centres undefined)	.	i	.	.
COc1ccc(CCC(C)NCc2ccc(Cl)c(Cl)c2)cc1 (centres undefined)	.	i	.	.
Cc1sc2nc(C(C)C)nc(SCC(=O)N3CCOCC3)c2c1C	12*	i	i	i	CHO-K1 Tl ctr=5.3*;KCNQ1 sel pot=-18;KCNQ2 pot conf=34*;Kir2-1 sel=-38;KCNQ2 W236L MoA=i
O=C(NC(=S)NCCc1ccc(Cl)cc1)c1ccco1	1.9	i	.	.
CC1(C)Cc2cccc(OCC(=O)O)c2O1	.	i	.	.
N=c1n(CCN2CCCCC2)c2ccccc2n1CC(O)c1cccc(Br)c1 (centres undefined)	.	i	40%*	i
CCOC(=O)CSc1nc2c(c(-c3ccc(C)o3)c1C#N)CCCC2	7.2*	i	i	i	CHO-K1 Tl ctr=113*;KCNQ1 sel pot=-6;KCNQ2 pot conf=6.3*;Kir2-1 sel=-27;KCNQ2 W236L MoA=i
